Screening results as filed in PubChem BioAssay.
Tau fluor cs = Counterscreen qHTS for Inhibitors of Tau Fibril Formation, Fluorescence Polarization; tau K18 P301L Alexa594 fluorescence, heparin fibrillization; AID 1463, 2008; 280,000 compounds, 0.93% hits; Potency, µM (highest dose often 57.7 µM), without a hit: at the top dose activity change, negative = decrease; further: potency means the concentration at half of the fitted maximal effect; nearly all actives have a fitted effect of over 55% in size
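Human K18 P301L tau (15 uM unlabeled plus 0.24 uM Alexa 594-labeled, final) in 100 mM sodium acetate pH 7 was mixed with compound and 20 uM heparin and incubated 6 hr at 37 C.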
Tau FP inhib = qHTS for Inhibitors of Tau Fibril Formation, Fluorescence Polarization | Potency, µM (doses to about 57.7 µM), for inactives: at the highest dose activity, negative = inhibition, actives largely listed as inhibitors | K18 P301L tau heparin fibrillization, Alexa594 FP, 6 h | Microtubule-associated protein tau (Homo sapiens), P10636 | 280,000 compounds, 0.39% hits | AID 1468, 2008; further: potency means the concentration at half of the fitted maximal effect; nearly all actives have a fitted effect of over 55% in size
Target sequence (P10636 561-689 P618L limits assumed): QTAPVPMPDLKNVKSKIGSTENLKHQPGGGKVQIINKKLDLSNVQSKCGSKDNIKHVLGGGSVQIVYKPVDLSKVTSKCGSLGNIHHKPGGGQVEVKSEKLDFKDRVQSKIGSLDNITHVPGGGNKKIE
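Human K18 P301L fragment (15 uM unlabeled plus 0.24 uM Alexa 594-labeled) in 100 mM sodium acetate pH 7 with compound, aggregation induced by 20 uM heparin for 6 hr at 37 C. ThT (30 uM) added for 1 hr, then Alexa 594 FP read.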
TRb-SRC2 inh = qHTS for Inhibitors of the Interaction of Thyroid Hormone Receptor and Steroid Receptor Coregulator 2; Thyroid hormone receptor beta (Homo sapiens), P10828; TRbeta-SRC2 peptide binding, fluorescence polarization; receptor liganded with 1 µM T3; Potency, µM (titrated, usually from 106 µM), for the others: at the top dose activity change, negative = inhibition, actives largely listed as inhibitors; 280,000 compounds, 0.065% hits;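 further: potency means the concentration at half of the fitted maximal effect; plate controls were bound peptide for no effect and peptide without receptor for full effect; nearly all actives have a fitted effect of over 50% in size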
Target sequence (P10828 whole entry, looked up): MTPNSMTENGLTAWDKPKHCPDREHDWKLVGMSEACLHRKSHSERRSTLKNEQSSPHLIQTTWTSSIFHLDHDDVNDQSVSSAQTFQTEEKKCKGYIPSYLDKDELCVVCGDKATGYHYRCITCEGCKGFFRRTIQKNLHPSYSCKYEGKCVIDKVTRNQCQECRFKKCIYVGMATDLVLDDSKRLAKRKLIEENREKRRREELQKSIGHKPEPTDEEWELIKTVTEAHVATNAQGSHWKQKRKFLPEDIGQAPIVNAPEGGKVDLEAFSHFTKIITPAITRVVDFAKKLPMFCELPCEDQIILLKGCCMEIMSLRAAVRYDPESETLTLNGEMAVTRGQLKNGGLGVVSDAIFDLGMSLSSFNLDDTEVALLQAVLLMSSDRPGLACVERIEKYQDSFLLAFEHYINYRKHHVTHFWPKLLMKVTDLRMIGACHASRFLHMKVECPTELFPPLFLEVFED
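Human TRb ligand-binding domain (0.6 uM) is mixed with 20 nM Texas Red SRC2 peptide and 1 uM T3; after compound addition and 5 hr at ambient temperature, polarization is measured and normalized to unbound and bound controls.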
PNC assembly inh = High Content Assay for Compounds that inhibit the Assembly of the Perinucleolar Compartment | AID 2417, 2010 | activity change (PNC), negative = inhibition, % at 10 µM | 140,000 compounds, 3.1% hits | PC3M PTB-GFP, PNC prevalence imaging, 16 h; stronger effect = lower value;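 active means readout at or below -70, meaning at least 70% loss of cells showing the perinucleolar compartment, a nuclear body marking cancer cells; inconclusive means readout between -30 and a set limit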;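 further: plate controls were DMSO wells for no effect and camptothecin positive control wells for full effect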
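Read-out is percentage of cells bearing a perinucleolar compartment, from automated 20x imaging of fixed, Hoechst-stained PC3M PTB-GFP cells. Cells were seeded 4 h, then exposed 16 h to compound (23 nl of library stock) in duplicate plates.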
Tau fibril ThT = qHTS for Inhibitors of Tau Fibril Formation, Thioflavin T Binding; 270,000 compounds, 2.1% hits; Potency, µM (highest dose often 57.4 µM), for inactives: at the highest dose activity, negative = inhibition, actives largely listed as inhibitors; AID 1460, 2008; Microtubule-associated protein tau (Homo sapiens), P10636; recombinant tau K18 P301L (four-repeat tau fragment), heparin-induced fibrillization, ThT fluorescence; further: potency means the concentration at half of the fitted maximal effect; nearly all actives have a fitted effect of over 55% in size
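K18 P301L tau (15 uM + 0.24 uM Alexa 594-tagged), heparin 20 uM, NaOAc pH 7, 6 h 37 C; ThT 30 uM, 1 h RT, ex 450/em 510 nm.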
TR SRC2 fluor cs = Total Fluorescence Counterscreen for Inhibitors of the Interaction of Thyroid Hormone Receptor and Steroid Receptor Coregulator 2 | TRb/SRC2 Texas Red total fluorescence interference | Potency, µM (series often up to 106 µM), for the others: at the highest dose fluorescence change, negative = quenching | 280,000 compounds, 0.29% hits; active means well fitted curve in either direction with a large enough effect; inconclusive means small, poorly fitted or top-dose-only effect; further: potency means the concentration at half of the fitted maximal effect
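Human TRβ ligand-binding domain (0.6 uM) and Texas Red SRC2 peptide (20 nM) in Tris buffer with 1 uM T3 and 5% DMSO were incubated with pinned compound for 5 hr at ambient temperature. Total fluorescence was computed as S + 2P (555/632 nm).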
* marks the source's active call; other numbers are inactive results; ? = inconclusive; / = no result shown; [ ] = remark or other dose. Shown are actives, neighbours in structure and some others; about 4.6% of the full set was active somewhere. Unless noted, the call rests on the fitted dose curve; in most records, active means well fitted curve in the direction sought with a large enough effect; inconclusive means small, poorly fitted or top-dose-only effect, or another doubt; inactive means no such curve, though single readings can be large; an effect the other way counts as inactive or inconclusive. Unless noted, on the % scale 0 is the no-effect control and ±100 the full control effect.

SMILES	Tau fluor cs	Tau FP inhib	TRb-SRC2 inh	PNC assembly inh	Tau fibril ThT	TR SRC2 fluor cs
CCOc1cc(S(=O)(=O)NCCc2c(C)[nH]c3ccc(C)cc23)ccc1Br	3.55µM*[quencher]	15.4%	-1.3%	/	?	2.7%
CCCC(C)C(=O)Nc1nc(C)c(-c2csc(Nc3ccc(Cl)cc3)n2)s1 (stereo not given)	15.8µM*[quencher]	10.8%	5.0%	11.3	?	8.4%
CCOc1ccc(C(=O)NCCSc2c(C)[nH]c3ccccc23)cc1OCC	14.1µM*[quencher]	?	-7.3%	/	?	-1.9%
COC(=O)c1nnn(CC(=O)NC(=O)Nc2cccc(C)c2C)c1C(=O)OC	-9.2%	-3.9%	-2.3%	-113.4*	1.0%	-1.9%
O=C(Cc1cccs1)N/N=C/C=C/c1ccco1	?	?	-7.6%	18.7	25.1µM*	-2.9%
COC/C=C/C1=CC2=CC(=O)C(C)(OC(=O)c3cccs3)C(=O)C2=CO1 (stereo not given)	-9.8%	-2.3%	7.8%	/	-13.3%	-1.6%
COc1cc2c(=O)n(CCc3ccccc3)c(=O)n(CC(=O)Nc3ccccc3)c2cc1OC	?	?	-6.8%	/	?	-0.8%
Cc1ccc(N(CC(=O)N/N=C/c2ccc(OC3CSC3)cc2)S(=O)(=O)c2ccccc2)c(C)c1	?	?	-4.9%	?	?	-6.0%
CC(=O)c1sc(-c2ccc(Cl)cc2)nc1C	5.3%	-3.4%	-2.6%	/	-0.2%	-6.1%
Cc1ccc(C2CCN(C(=S)NC3CCCCC3)C2)cc1 (stereo not given)	-14.8%	3.6%	-2.3%	/	-5.2%	-3.7%
Oc1c(Cl)cc(Cl)cc1C(C#Cc1ccccc1)N1CCOCC1 (stereo not given)	?	-4.3%	-1.9%	?	14.1µM*	-1.0%
CCOc1ccc(NC(=O)c2c(NCc3ccc(C)o3)sc3c2CCC(C)C3)cc1 (stereo not given)	-29.7%	-0.4%	1.2%	/	?	-3.0%
N#Cc1cc(S(=O)(=O)c2ccc(F)cc2)c(N)[nH]c1=O	-5.0%	1.7%	-1.2%	/	-7.0%	-0.8%
Cc1nc(=O)cc(-c2ccccc2)n1-c1ccccc1	-7.5%	-2.9%	-2.9%	-107.8*	-1.4%	1.7%
Cc1ccc(C(=O)NCCSc2c[nH]c3ccccc23)cc1C	15.8µM*[quencher]	6.2%	-6.5%	/	?	-1.0%
COC(=O)C1=C(N)Oc2cc(C)n(Cc3cccnc3)c(=O)c2C1c1ccc(OC)c(OC)c1OC (stereo not given)	-7.0%	3.6%	-6.3%	?	-10.2%	-2.9%
Cc1cc(N2CCN(C)CC2)nc2ccc(NC(=O)Nc3ccccc3Br)cc12	12.6µM*[quencher]	?	1.4%	/	12.6µM*	-3.1%
CCN1C(=O)c2cccc3c(NS(=O)(=O)c4ccc(NC(C)=O)cc4)ccc1c23	-1.8%	3.7%	1.1%	8.1	-5.7%	2.1%
CC1(CC(=O)N/N=C/c2ccc(-c3cccc(C(F)(F)F)c3)o2)OCCO1	-6.4%	-5.0%	-8.4%	-24.5	-3.9%	-1.9%
COc1ccc(OC)c2c(=O)cc(C(=O)O)[nH]c12	/	/	-4.5%	/	/	-5.1%
COc1ccc(C(=O)c2c[nH]cc2-c2ccccc2)cc1	-3.3%	-7.3%	-3.4%	?	-0.8%	-7.7%
O=C(c1cccs1)N1N=C(c2ccc(O)cc2)CC1c1ccccc1 (stereo not given)	?	?	1.9%	52.9	5.8%	-3.5%
COc1ccccc1NC(=O)/C=C/c1ccc2c(c1)OCO2	-19.8%	-7.9%	4.4%	/	?	-6.8%
Cc1nc(N)sc1-c1csc(N(C)c2ccc(O)cc2)n1	?	?	-13.6%	8.9	15.8µM*	-4.3%
C=CSc1sc(Cl)c(N2CCOCC2)c1[N+](=O)[O-]	?	-6.2%	-1.2%	/	14.1µM*	-14.7%
SMILES	Tau fluor cs	Tau FP inhib	TRb-SRC2 inh	PNC assembly inh	Tau fibril ThT	TR SRC2 fluor cs
Cn1c(CN2CCCCC2)nc2cc(NS(=O)(=O)c3ccc(Cl)cc3)ccc21	1.6%	3.1%	0.3%	-6.8	0.1%	1.4%
CC1CCCCC1NC(=O)c1cncc(Br)c1 (stereo not given)	4.1%	1.3%	6.1%	-80.7*	3.8%	1.3%
COc1ccc(Cl)cc1S(=O)(=O)N1CCN(C)CC1	-1.3%	4.0%	-18.0%	19.2	-7.7%	1.4%
CCOC(=O)N1CCC(NC(=O)C2CCCN(S(=O)(=O)c3ccc4c(c3)oc(=O)n4C)C2)CC1 (stereo not given)	-4.9%	-2.1%	-6.9%	-89.9*	-9.2%	-0.7%
O=C1C(c2[nH]c3ccc(S(=O)(=O)O)cc3c2O)=Nc2ccc(S(=O)(=O)O)cc21	-22.2%	?	-11.0%	/	8.91µM*	?
c1ccc(-n2ncc3c(NCC4CCCO4)ncnc32)cc1 (stereo not given)	-10.3%	-4.5%	-4.0%	?	-16.7%	0.5%
COC(=O)c1ccc(Nc2ncnc3c2nc2n3CCCC2)cc1	9.0%	2.2%	-16.8%	/	-11.9%	17.8µM*[quencher]
Cc1ccc(C)c(N2CCN(c3nccn4nc(-c5ccc(Br)cc5)cc34)CC2)c1	-14.1%	-13.7%	-7.0%	/	-8.9%	6.0%
O=C(/C=C/c1cc2ccccc2o1)c1ccccc1O	-15.6%	6.6%	0.7%	/	?	-3.0%
COC(=O)Cc1cc(=O)n(-c2nc3ccccc3[nH]2)[nH]1	-9.0%	8.6%	2.2%	-100.0*	-10.1%	-4.6%
CC(C)CN(c1ccccc1)S(=O)(=O)c1nnc(NC(=O)C2CCCCC2)s1	-10.6%	0.4%	-16.7%	/	?	4.47µM*[quencher]
O=C(NC1CCCCC1)c1c[nH]c2ccc(S(=O)(=O)Nc3ccccc3F)cc2c1=O	?	28.2µM*	0.0%	/	-10.8%	1.5%
Cc1cc(C)c2nc(NNC(=O)c3ccc(S(=O)(=O)N4CCCCC4)cc3)sc2c1	?	?	8.3%	46.3	22.4µM*	-1.1%
CC(=O)N1CC=CC1(CC(C)C)C(=O)NCCc1c[nH]c2ccccc12 (stereo not given)	-4.3%	5.8%	-10.7%	-88.2*	-4.0%	0.5%
Cc1csc(SCc2ccc(C(=O)O)cc2)n1	0.9%	3.5%	-19.0%	-110.7*	-1.1%	1.9%
COC(=O)c1c(-c2cccs2)csc1NC(=O)COc1c(C)ccc(C)c1C	-19.2%	?	-2.1%	/	20µM*	-3.5%
COc1cc(/C=C2\SC(=S)N(Nc3ncc(C(F)(F)F)cc3Cl)C2=O)ccc1O	14.1µM*[quencher]	-14.9%	?	27.8	15.8µM*	23.3%
Cc1ccc(C)c(CSC2=NC(C)(C)Nc3ccccc32)c1	11.2µM*[quencher]	0.6%	-0.9%	/	?	-11.7%
